PubChem BioAssay (NCATS)
Inconclusive results are not listed. A call without a number means that no potency is given here. Calls of active or inactive are those of the source. Unless noted, the call rests on the fitted dose curve.

Experiments:
[1] = qHTS for Inhibitors of the Functional Ribonucleoprotein Complex (vRNP) of Lassa (LASV) Arenavirus: LASV Primary Screen - GLuc reporter signal (AID 1347082; calls by dose curve; tested in HEK293 reporter line; further: nearly all actives have a fitted effect of over 60% in size)
[2] = qHTS for Inhibitors of the Functional Ribonucleoprotein Complex (vRNP) of Lassa (LASV) Arenavirus: Viability assay - alamar blue signal for LASV Primary Screen (AID 1347083; calls by dose curve; tested in HEK293 reporter line; further: nearly all actives have a fitted effect of over 80% in size)
[3] = qHTS for Inhibitors of the Functional Ribonucleoprotein Complex (vRNP) of Lymphocytic Choriomeningitis Arenaviruses (LCMV): Viability assay - alamar blue signal for LCMV Primary Screen (AID 1347085; calls by dose curve; tested in HEK293 reporter line; further: nearly all actives have a fitted effect of over 80% in size)
[4] = molecular target: Nucleoprotein (Lymphocytic choriomeningitis virus (strain Armstrong)) (UniProt P09992); test: qHTS for Inhibitors of the Functional Ribonucleoprotein Complex (vRNP) of Lymphocytic Choriomeningitis Arenaviruses (LCMV): LCMV Primary Screen - GLuc reporter signal (AID 1347086); further: nearly all actives have a fitted effect of over 70% in size
Chain of Nucleoprotein (Lymphocytic choriomeningitis virus (strain Armstrong)) (P09992 whole entry, looked up): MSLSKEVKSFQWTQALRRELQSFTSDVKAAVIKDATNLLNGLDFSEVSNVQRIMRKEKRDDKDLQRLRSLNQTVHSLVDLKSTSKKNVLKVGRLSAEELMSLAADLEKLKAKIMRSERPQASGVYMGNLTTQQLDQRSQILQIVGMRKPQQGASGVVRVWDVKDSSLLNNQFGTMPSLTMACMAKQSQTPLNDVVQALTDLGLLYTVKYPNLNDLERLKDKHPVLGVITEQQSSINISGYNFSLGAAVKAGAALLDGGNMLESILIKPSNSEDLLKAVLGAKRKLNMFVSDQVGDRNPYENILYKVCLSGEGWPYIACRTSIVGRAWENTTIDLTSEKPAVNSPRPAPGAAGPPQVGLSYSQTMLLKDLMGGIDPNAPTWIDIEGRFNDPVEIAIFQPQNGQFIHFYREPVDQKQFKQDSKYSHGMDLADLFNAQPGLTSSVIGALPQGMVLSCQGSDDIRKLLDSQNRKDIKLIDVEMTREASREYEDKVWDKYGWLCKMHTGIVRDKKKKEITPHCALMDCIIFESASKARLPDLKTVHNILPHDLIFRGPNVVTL
Potency means the concentration at half of the fitted maximal effect.

Row | Structure (SMILES) | Potency [1] | Potency [2] | Potency [3] | Potency [4]
1 | N#CC[C@H](C1CCCC1)n1cc(-c2ncnc3[nH]ccc23)cn1 | inactive | inactive | inactive | inactive
2 | Nc1ccccc1NC(=O)c1ccc(CNc2nccc(-c3cccnc3)n2)cc1 | inactive | 6.85 µM (active) | 12200 nM (active) | inactive
3 | Fc1ccc(Cl)cc1-c1nc(Nc2ccncc2)c2nccnc2n1 | inactive | inactive | inactive | inactive
4 | CCC=CC[C@H]1C(=O)CC[C@@H]1CC(=O)OC | inactive | inactive | inactive | inactive
5 | O=C(C=Cc1cccnc1)NCCCCC1CCN(C(=O)c2ccccc2)CC1 | 68.5 nM (active) | 0.0611 µM (active) | 38.5 nM (active) | 38.5 nM (active)
6 | CS(=O)(=O)Oc1ccc2c(NC(N)=O)c(C(=O)c3ccc(Cl)cc3Cl)oc2c1 | inactive | 27.3 µM (active) | 27300 nM (active) | inactive
7 | COc1ccccc1N1CCN(CC(O)COc2cc(OC)c(OC)c(OC)c2)CC1 (stereo not drawn) | inactive | inactive | inactive | inactive
8 | CCC(=C(c1ccccc1)c1ccc(OCCN(C)C)cc1)c1ccccc1 | inactive | inactive | inactive | inactive
9 | C=CC(=O)Nc1cc2c(Nc3ccc(F)c(Cl)c3)ncnc2cc1C#CC(C)(C)N1CCN(C)CC1 | inactive | inactive | inactive | inactive
10 | O=C(Oc1ccccc1)c1cccc(C(=O)Oc2ccccc2)c1 | inactive | inactive | inactive | inactive
11 | C[C@@H]1CN(c2c(F)c(N)c3c(=O)c(C(=O)O)cn(C4CC4)c3c2F)C[C@H](C)N1 | inactive | inactive | inactive | inactive
12 | CC[C@@H]1C(=O)OC[C@@H]1Cc1cncn1C | inactive | inactive | inactive | inactive
13 | CC(C)(C)NCC(O)c1ccc(O)c(CO)c1 (stereo not drawn) | inactive | inactive | inactive | inactive
14 | CC(C)C(C)(C)C(C)(C)C(C)(C)S | inactive | inactive | inactive | inactive
15 | C1=CC2C3C=CC(C3)C2C1 (stereo not drawn) | inactive | inactive | inactive | inactive
16 | CC(C)(C)COc1ccc(-n2cc(C(=O)O)cn2)cc1C#N | inactive | inactive | inactive | inactive
17 | CC(C)(C)c1cc(C(=O)O)c(NC(=O)Nc2ccc3[nH]ncc3c2)s1 | inactive | inactive | inactive | inactive
18 | NC(=O)c1ccc(-c2nc(-c3ccc4c(c3)OCO4)c(-c3ccccn3)[nH]2)cc1 | inactive | inactive | inactive | inactive
19 | C#CC(C)(CC)OC(=O)c1ccccc1C(=O)O (stereo not drawn) | inactive | inactive | inactive | inactive
20 | C1Cc2[nH]nc(-c3nn[nH]n3)c2C1 | inactive | inactive | inactive | inactive
21 | CCOC(=O)c1cccnc1 | inactive | inactive | inactive | inactive
22 | CC(C)(c1ccc(O)cc1)c1ccc(O)cc1 | inactive | inactive | inactive | inactive
23 | [O-][n+]1cccc(/C(Cl)=N/OC[C@@H](O)CN2CCCCC2)c1 | inactive | inactive | inactive | inactive

Row | Structure (SMILES) | Potency [1] | Potency [2] | Potency [3] | Potency [4]
24 | CCCCC(CC)COC(=O)c1ccccc1C(=O)O (stereo not drawn) | inactive | inactive | inactive | inactive
25 | CC1(C)Cc2c(-c3ccccc3)c(-c3ccc(Cl)cc3)c(CC(=O)O)n2C1 | inactive | inactive | inactive | inactive
26 | NCCCC(N)(C(=O)O)C(F)F (stereo not drawn) | inactive | inactive | inactive | inactive
27 | Cn1c2cc(S(C)=O)sc2c2cnn(Cc3cccc(N)c3)c(=O)c21 (stereo not drawn) | inactive | inactive | inactive | inactive
28 | CCCCCCCCCCCCCC(=O)N[C@H](CO)[C@H](O)c1ccc([N+](=O)[O-])cc1 | inactive | inactive | inactive | inactive
29 | O=C(O)c1ccccc1NCCc1ccccc1 | inactive | inactive | inactive | inactive
30 | CCC[C@H](NC(=O)C(C#N)=Cc1cccc(Br)n1)c1ccccc1 | inactive | 34.3 µM (active) | inactive | inactive
31 | COc1ccc(CC2SC(=O)NC2=O)cc1C(=O)NCc1ccc(C(F)(F)F)cc1 (stereo not drawn) | inactive | inactive | 38500 nM (active) | inactive
32 | Oc1c(I)cc(I)c2cccnc12 | inactive | inactive | inactive | inactive
33 | O=C(NOC[C@H](O)CO)c1ccc(F)c(F)c1Nc1ccc(I)cc1F | inactive | inactive | inactive | inactive
34 | CC1(C)SCCN(S(=O)(=O)c2ccc(OCC#CCO)cc2)[C@@H]1C(=O)NO | inactive | inactive | inactive | inactive
35 | O=C(NC1CCNCC1)c1[nH]ncc1NC(=O)c1c(Cl)cccc1Cl | 3430 nM (active) | 0.769 µM (active) | 968 nM (active) | 1930 nM (active)
36 | CCCCC(CC)COC(=O)c1ccc(N(C)C)cc1 (stereo not drawn) | inactive | inactive | inactive | inactive
37 | CCOC(=O)[C@@H](N)CCC(=O)N[C@@H](CSCc1ccccc1)C(=O)N[C@@H](C(=O)OCC)c1ccccc1 | inactive | inactive | inactive | inactive
38 | N#CCNC(=O)c1ccc(-c2ccnc(Nc3ccc(N4CCOCC4)cc3)n2)cc1 | inactive | 21.7 µM (active) | – | inactive
39 | Clc1ccc2ncc(-c3cccc(NC4CNC4)n3)n2c1 | inactive | 21.7 µM (active) | – | inactive
40 | O=C(O)CCC1CCC(c2cc(F)ccc2F)(S(=O)(=O)c2ccc(Cl)cc2)CC1 (stereo not drawn) | inactive | inactive | inactive | inactive
41 | Nc1cc(C(F)(F)F)c(-c2cc(N3CCOCC3)nc(N3CCOCC3)n2)cn1 | 1930 nM (active) | 1.22 µM (active) | – | 685 nM (active)
42 | Nc1ccc(O)c([N+](=O)[O-])c1 | inactive | inactive | inactive | inactive
43 | CC1=C(CO)C(=O)O[C@@H]([C@@H](C)[C@H]2CC[C@H]3[C@@H]4C[C@H]5O[C@]56[C@@H](O)C=CC(=O)[C@]6(C)[C@@H]4CC[C@]23C)C1 | 863 nM (active) | 3.06 µM (active) | 3850 nM (active) | 1530 nM (active)
44 | CN(C)CCN(C)C(=O)c1ccc(NC(=O)Nc2ccc(-c3nc(N4CCOCC4)c4ccn(CC(F)(F)F)c4n3)cc2)cc1 | 48.5 nM (active) | 0.0485 µM (active) | 43.2 nM (active) | 76.9 nM (active)
45 | Nc1nc(-c2nn(Cc3ccccc3F)c3ncccc23)nc(N)c1N1CCOCC1 | inactive | inactive | – | inactive
46 | NC(CO)(CO)CCc1ccc(Sc2cccc(OCc3ccccc3)c2)cc1Cl | inactive | inactive | inactive | inactive

Row | Structure (SMILES) | Potency [1] | Potency [2] | Potency [3] | Potency [4]
47 | O=C(O)[C@@H](c1ccc(OCc2ccc3ccccc3n2)cc1)C1CCCC1 | inactive | inactive | inactive | inactive
48 | CC(=O)N[C@@H](CCC(N)=O)C(=O)O | inactive | inactive | inactive | inactive
49 | CC[C@H](CO)Nc1nc(NCc2ccccc2)c2ncn(C(C)C)c2n1 | inactive | 15.3 µM (active) | – | inactive
50 | CC(C[N+](C)(C)C)OC(N)=O (stereo not drawn) | inactive | inactive | inactive | inactive
51 | CN1CCN(c2c(F)cc3c(=O)c(C(=O)O)cn4c3c2OCN4C)CC1 | inactive | inactive | inactive | inactive
52 | CO[C@H]1C=CC=C(C)C(=O)NC2=CC(=O)C(NCCN(C)C)=C(C[C@@H](C)C[C@H](OC)[C@@H](O)[C@@H](C)C=C(C)[C@@H]1OC(N)=O)C2=O | 685 nM (active) | 0.611 µM (active) | 544 nM (active) | 306 nM (active)
53 | COc1cc(Nc2ncc(F)c(Nc3ccc4c(n3)NC(=O)C(C)(C)O4)n2)cc(OC)c1OC | inactive | inactive | – | inactive
54 | Cc1c(CN2CCN(C(=O)C(C)C)CC2)sc2c(N3CCOCC3)nc(-c3cnc(N)nc3)nc12 | 273 nM (active) | 0.137 µM (active) | 273 nM (active) | 217 nM (active)
55 | CCCOC(=O)c1ccc(O)cc1 | inactive | inactive | inactive | inactive
56 | c1ccc2occc2c1 | inactive | inactive | inactive | inactive
57 | COc1ccc2cc(CCC(C)=O)ccc2c1 | inactive | inactive | inactive | inactive
58 | CCn1c(-c2nonc2N)nc2cnc(Oc3cccc(NC(=O)c4ccc(OCCN5CCOCC5)cc4)c3)cc21 | 15300 nM (active) | 12.2 µM (active) | – | 17200 nM (active)
59 | O=C(O)c1ccc(-c2cc3cccnc3c(-c3ccc4nonc4c3)n2)cc1 | inactive | inactive | – | inactive
60 | CC(C)C[C@H](NC(=O)[C@@H](O)[C@H](N)Cc1ccccc1)C(=O)O | inactive | inactive | inactive | inactive
61 | Cc1cccc(C#Cc2ccccc2)n1 | inactive | inactive | inactive | inactive
62 | COc1ccccc1-c1cccc(-c2c(O)c3cc(C#N)c(Cl)cc3[nH]c2=O)c1 | inactive | inactive | inactive | inactive
63 | CCNC(=O)c1noc(-c2cc(C(C)C)c(O)cc2O)c1-c1ccc(CN2CCOCC2)cc1 | 611 nM (active) | 0.273 µM (active) | 544 nM (active) | 306 nM (active)
64 | CN(C)c1ccc(Nc2nc(N)n(C(=O)c3c(F)cccc3F)n2)cc1 | inactive | 21.7 µM (active) | – | inactive
65 | O=c1cc(-c2ccccc2)oc2ccccc12 | inactive | inactive | inactive | inactive
66 | COc1ccc(CCN(C)CCCOc2ccc(S(=O)(=O)c3[nH]c4ccccc4c3C(C)C)cc2)cc1OC | inactive | inactive | inactive | inactive
67 | Cc1ccc(S(=O)(=O)Nc2cc(Cl)ccc2C(=O)Nc2nc(-c3ccccc3)cs2)cc1 | inactive | inactive | inactive | inactive
68 | CCC(=O)N1CCN(c2ccc(-n3c(=O)ccc4cnc5ccc(-c6cnc7ccccc7c6)cc5c43)cc2C(F)(F)F)CC1 | 38.5 nM (active) | 0.0153 µM (active) | 27.3 nM (active) | 68.5 nM (active)
